# Compound activity as filed in PubChem.
# Compounds with a hit are over-represented: about 1.8% of the library has one in this group of screens.
# VHR inh abs = inhibitors of human VHR1 phosphatase (DUSP3) | inhibition, % at 13.3 µM | 0.52% of 290,000 active | AID 1654 | P51452 | recombinant VHR phosphatase, pNPP absorbance; in the data active means inhibition above about 50%
# MazF activator = increases E. coli MazEF RNase cleavage of RNA; P0AE70; FAM/BHQ RNA-DNA oligo cleavage fluorescence, 5 h; activation, % at 20 µM; 0.32% of 350,000 active; AID 504720; in the data active means activation above about 50%
# Vc quorum ag = induces V. cholerae light production without autoinducers; activation, % at 18.7 µM; 0.16% of 350,000 active; V. cholerae BH1578 lux reporter, luminescence, 6 h; in the data active means activation mostly above about 9.7%, no sharp cut-off
# PrPC surface inh = cell surface PrPC inhibition, primary TR-FRET screen. P04156. TR-FRET read-out. inhibition, % at 13.8 µM. 0.43% of 370,000 active. AID 720596; in the data active means inhibition above about 24%; further: 0% = median of the test wells and 100% = reference compound wells
# Yp Topo-I inh = Y. pestis Topo-I inhibition via cleavage products. Y. pestis Topo-I cleavage product accumulation, plate reader. activity, % at 10 µM. 0.064% of 360,000 active. AID 504884; in the data active means activity above about 50%, passing the limit was not always enough
# CCHFV vOTU inh = CCHFV vOTU protease inhibition; Pep-AMC fluorescence; inhibition, % at 11.5 µM; 0.55% of 370,000 active; AID 651958; in the data active means inhibition above about 30%; further: 0% = vehicle wells with enzyme and 100% = no enzyme wells
# PrPC confirm = confirmation of inhibitors of cell surface human prion protein; AID 743200; 65% of 1,500 active; shares compounds with PrPC surface inh; cell surface PrPC level, TR-FRET; inhibition, % at 13.8 µM; in the data active means inhibition above about 25%
# LD9 cytotox = kills or reduces viability of LD9 cells in PrPc counter-screen | shares compounds with PrPC surface inh | LD9 cells cytotoxicity, luminescence viability | inhibition, % at 13.8 µM | 29% of 1,500 active | AID 743201; in the data active means inhibition above about 9.5%
# * hit, by the source's call; i = inactive; . = no result given.
SMILES,VHR inh abs,MazF activator,Vc quorum ag,PrPC surface inh,Yp Topo-I inh,CCHFV vOTU inh,PrPC confirm,LD9 cytotox
NC(=S)N=Nc1c(O)n(Cc2ccccc2)c2ccccc12,-10,7,0,4,12,-8,.,.
Cc1ccc(S(=O)(=O)N2CCOCC2)cc1NC(=O)COC(=O)COc1ccc(C#N)cc1,.,-6,0,-3,10,-7,.,.
Cc1ccc(S(=O)(=O)c2ncccc2N)cc1,20,-3,-1,2,2,-16,.,.
O=[N+]([O-])c1ccc(N2CCCC2)c2ccncc12,18,2,0,-51,-2,18,.,.
Cc1nc2ccc(Br)cc2c2c1CC(CO)O2 (centres undefined),14,1,1,29*,5,-3,35*,-6
Cc1cc(C(=O)N2CCN(C/C=C/c3ccccc3)CC2)cs1,-5,-24,-1,.,25,.,.,.
O=C(Nc1ccccc1)Nc1ccc(-n2ccc(C(F)(F)F)n2)cc1,9,2,i,26*,0,-4,22,9.9*
O=C(NCc1n[nH]c(=S)n1-c1ccc(Cl)c(Cl)c1)c1ccco1,14,7,-9,1,10,-9,.,.
O=C(COC(=O)/C=C/c1cccc(F)c1)NC1CCCCCC1,.,6,i,-1,18,-6,.,.
Cc1ccc(Cn2c(Cc3ccccc3)nc3ccccc32)cc1,24,3,i,76*,43,6,18,-4
CN(C)S(=O)(=O)c1ccc(N2CCCC2)c(C(=O)Nc2nc3ccccc3s2)c1,-7,-6,-1,61*,7,-12,61*,-5
C[C@H]1CCC/C=C/[C@@H]2C[C@H](O)C[C@H]2[C@H](O)/C=C/C(=O)O1,.,1,0,95*,0,5,95*,4
O=[N+]([O-])c1ccc(Cl)cc1C=NNc1ccccn1,.,10,2,6,1,-1,.,.
CC(C)(C)c1cc(OC(=O)C2CCCC2)ccc1O,2,-3,0,-6,8,2,.,.
CCCCOc1ccc(/C(O)=C2/C(=O)C(=O)N(Cc3cccnc3)C2c2ccncc2)c(C)c1 (centres undefined),6,-1,-6,45*,-9,6,70*,2
O=C(CSc1nc(Cc2ccccc2)nc2ccccc12)Nc1ccc2c(c1)OCCO2,11,-3,2,31*,7,-12,71*,-9
O=C(Nc1ccccc1)C1=C(c2ccccc2)S(=O)(=O)CCS1(=O)=O,2,-5,0,33*,-1,6,0,70*
O=C(O)CCSc1ccc2ccccc2n1,18,3,0,82*,-3,3,89*,-3
O=C(COc1ccc2ccccc2c1Br)NC(=S)Nc1cccc(CO)c1,-2,-8,0,61*,23,5,66*,-8
CC(=O)Oc1ccc(-c2csnn2)cc1,10,-6,-1,-4,4,-2,.,.
COc1cccc(C2/C(=C(\O)c3ccc4c(c3)OCCO4)C(=O)C(=O)N2CCCn2ccnc2)c1 (centres undefined),21,3,i,7,5,5,.,.
Cc1ccc(C(=O)Nc2nc(C(C)(C)C)cs2)s1,13,-2,0,43*,0,14,42*,-11
CC1(C)NC(=S)NC1=S,.,11,i,5,1,9,.,.
CCS(=O)(=O)c1ncc(Cl)c(C(=O)Nc2ccc(S(=O)(=O)N3CCC(C)CC3)cc2)n1,2,4,i,79*,25,24,38*,100*
CCOc1cc(C(=S)N2CCCC2)ccc1OCc1ccccc1,46,-1,-1,27*,7,3,7,-5
SMILES,VHR inh abs,MazF activator,Vc quorum ag,PrPC surface inh,Yp Topo-I inh,CCHFV vOTU inh,PrPC confirm,LD9 cytotox
COc1ccc(N2CCN(C(=O)c3cc4c(s3)CCCCC4)CC2)cc1,.,-9,0,8,20,21,.,.
CCC1(C)Cc2ccccc2-c2[nH]c(=S)[nH]c(=O)c21 (centres undefined),22,5,i,90*,2,8,120*,-8
CC(=O)c1ccc(-c2cnc3c(NC=O)cc(-c4cnn(C)c4)cn23)cc1,.,.,i,-9,-1,-1,.,.
O=C(Cc1ccccc1)NC1CCCCN(Cc2cccc(Cl)c2)C1=O (centres undefined),.,.,.,11,.,9,.,.
COc1ccc2nc(-c3ccccn3)[nH]c2c1,17,5,0,3,1,4,.,.
CCOc1ccc(NC(=O)Nc2ccc(Cc3ccncc3)cc2)cc1,18,4,0,33*,2,-4,29*,4
Cc1ccc(NC(=O)c2c(C(F)(F)F)nn(C)c2SCc2cccc(C(F)(F)F)c2)cc1C,21,-1,i,30*,23,22,25*,9.4*
Cc1cccc(/C=N/NC(=O)c2ccccc2OCc2cccc(Br)c2)n1,12,-1,0,-9,-6,0,.,.
Nn1c(SCC(=O)NC2CCCCC2)nnc1-c1cc(-c2ccccc2)n[nH]1,.,.,.,0,.,5,.,.
CC(C)C(=O)NC(c1ccc(Cl)cc1Cl)c1ccc2cccnc2c1O (centres undefined),6,7,0,30*,-5,-4,25*,9.8*
COc1cc(C(=O)Nc2ccc3c(c2)OCO3)ccc1-n1cnnn1,23,7,1,45*,3,27,32*,-1
CCOc1ccc(C2c3[nH]c4ccccc4c3CCN2C(=O)Cn2cncn2)cc1 (centres undefined),3,5,i,37*,30,3,34*,-6
N#CC(C#N)=C(Nc1ccc(F)cc1)SCc1cccc(F)c1,-5,-4,0,28*,0,3,33*,35*
COC(=O)[C@]12C[C@H](CC(=O)NCc3cccc(C(F)(F)F)c3)C(=O)N(CCC3=CCCCC3)C1=C[C@H](C(C)(C)C)O[C@@H]2C,.,.,.,3,.,12,.,.
O=C(Nc1cccc(Cl)c1)Nc1ccccc1C(=O)O,-13,-4,0,2,0,1,.,.
CCCOc1ccc(CN(C)c2ncnc(N)n2)cc1,17,5,i,7,12,4,.,.
O=C(CCc1nc(-c2ccccc2F)no1)NCCc1c[nH]c2ccccc12,.,.,.,-1,.,-6,.,.
